Consider four compounds from PubChem BioAssay (EPA / NIEHS).

Assay [1] in a line: ATG_GLI_CIS: Attagene CIS-FACTORIAL HepG2 Assay for human Zinc Finger Protein GLI1 (AID 2282945). Particulars: HepG2, Attagene cis-factorial reporter mRNA, GLI element; actives raise or lower the signal. The method, boiled down:
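Bidirectional curve fits relative to DMSO, using reporter mRNA levels from RT-PCR plus capillary electrophoresis. Cells were HepG2 transiently carrying cis-regulated reporter constructs, harvested 24 h after dosing.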

The target in assay [2] is Bile acid receptor (Homo sapiens) (UniProt Q96RI1). Briefly: ATG_IR1_CIS: Attagene CIS-FACTORIAL HepG2 Assay for human Nuclear Receptor Subfamily 1 Group H Member 4 (NR1H4), IR1 submotif (AID 2282946). Particulars: IR1 reporter transcription, actives raise or lower the signal. The method, boiled down: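 Cells (human HepG2) carry transiently transfected cis-promoter reporter transcription units. Compounds are incubated 24 h, total RNA is reverse-transcribed and amplified, and labelled fragments are resolved by capillary electrophoresis. Curves use DMSO as baseline.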
Bile acid receptor (Homo sapiens), sequence (Q96RI1 whole entry, looked up, the tested form may be a part): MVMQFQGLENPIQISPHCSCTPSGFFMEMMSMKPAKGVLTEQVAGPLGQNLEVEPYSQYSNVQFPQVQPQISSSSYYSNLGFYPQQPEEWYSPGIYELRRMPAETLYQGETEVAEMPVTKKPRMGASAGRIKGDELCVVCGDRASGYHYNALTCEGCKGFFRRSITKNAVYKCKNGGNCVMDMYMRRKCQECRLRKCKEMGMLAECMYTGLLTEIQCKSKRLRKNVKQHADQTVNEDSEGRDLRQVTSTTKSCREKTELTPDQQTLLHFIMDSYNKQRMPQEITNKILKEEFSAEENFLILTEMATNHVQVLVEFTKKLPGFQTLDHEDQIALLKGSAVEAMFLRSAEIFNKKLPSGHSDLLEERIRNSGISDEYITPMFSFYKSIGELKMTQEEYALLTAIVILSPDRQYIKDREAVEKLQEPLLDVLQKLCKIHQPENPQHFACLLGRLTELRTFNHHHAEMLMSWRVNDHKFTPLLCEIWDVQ

Assay [3] in a line: ATG_ISRE_CIS: Attagene CIS-FACTORIAL HepG2 Assay for human Interferon Regulatory Factor 1 (IRF1) binding to an Interferon-Stimulated Response Element (ISRE) (AID 2282948). The conditions noted are these: HepG2 ISRE cis-reporter (Attagene), mRNA transcription readout; actives raise or lower the signal. The method, boiled down: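 Transiently transfected HepG2 cells carrying cis-element reporter units, dosed 24 hours. Reporter mRNA quantified by RT-PCR, fluorescent primer extension, HpaI digestion and capillary electrophoresis. Bidirectional fitting relative to DMSO.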

Assay [4] can be described thus: ATG_M_06_CIS: Attagene CIS-FACTORIAL HepG2 Assay for M06 Transcription Factor (Internal Marker) (AID 2282950). Particulars: HepG2 Attagene CIS-FACTORIAL M06 internal marker reporter; actives raise or lower the signal. Summed up:
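Internal background marker within multiplexed cis-reporter HepG2 system. Cells transiently transfected, dosed 24 h; reporter mRNA measured by RT-PCR, HpaI digestion and capillary electrophoresis. Bidirectional fit relative to DMSO.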

In assay [5] the target is Hypoxia-inducible factor 1-alpha (Homo sapiens) (UniProt Q16665). Briefly: ATG_HIF1a_CIS: Attagene CIS-FACTORIAL HepG2 Assay for human Hypoxia Inducible Factor 1 (HIF1A) (AID 2282951). The conditions noted are these: HepG2 Attagene cis-factorial HIF1a reporter transcription; actives raise or lower the signal. The method, boiled down: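 HepG2, transient cis-reporter library, 24 h dosing. RNA → RT (oligo dT) → PCR → 6-FAM primer extension → HpaI → CE. Bidirectional curve fit vs DMSO.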
Hypoxia-inducible factor 1-alpha (Homo sapiens), sequence (Q16665 whole entry, looked up): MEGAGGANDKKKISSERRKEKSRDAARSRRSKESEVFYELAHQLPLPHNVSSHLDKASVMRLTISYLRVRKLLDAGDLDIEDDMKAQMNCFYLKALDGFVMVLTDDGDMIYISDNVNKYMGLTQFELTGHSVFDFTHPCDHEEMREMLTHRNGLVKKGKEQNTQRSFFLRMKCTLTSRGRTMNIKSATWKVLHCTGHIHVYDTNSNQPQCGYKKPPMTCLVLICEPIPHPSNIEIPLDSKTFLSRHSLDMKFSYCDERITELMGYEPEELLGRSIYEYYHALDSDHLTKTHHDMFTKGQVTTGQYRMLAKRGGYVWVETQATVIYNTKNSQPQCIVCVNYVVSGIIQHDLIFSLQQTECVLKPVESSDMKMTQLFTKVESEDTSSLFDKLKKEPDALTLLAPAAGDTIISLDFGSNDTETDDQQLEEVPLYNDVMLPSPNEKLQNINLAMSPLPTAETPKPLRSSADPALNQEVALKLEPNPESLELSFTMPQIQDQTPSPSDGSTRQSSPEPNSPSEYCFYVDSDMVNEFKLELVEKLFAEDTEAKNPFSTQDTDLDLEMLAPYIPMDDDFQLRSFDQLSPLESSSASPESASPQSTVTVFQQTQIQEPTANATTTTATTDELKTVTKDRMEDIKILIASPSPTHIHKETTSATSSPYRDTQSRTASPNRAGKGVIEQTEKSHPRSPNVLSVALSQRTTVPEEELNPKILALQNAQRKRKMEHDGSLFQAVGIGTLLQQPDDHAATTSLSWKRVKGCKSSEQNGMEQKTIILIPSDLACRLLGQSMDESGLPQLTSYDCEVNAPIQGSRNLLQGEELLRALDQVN

For assay [6], the target named is Hepatocyte nuclear factor 6 (Homo sapiens) (UniProt Q9UBC0). Nature of the assay: ATG_HNF6_CIS: Attagene CIS-FACTORIAL HepG2 Assay for human Hepatocyte Nuclear Factor 6 (HNF6) (AID 2282952). The conditions noted are these: HepG2 Attagene cis-factorial HNF6 reporter transcription; actives raise or lower the signal. Summed up: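 HepG2 cells transiently transfected with cis-element-driven multiplexed reporter units measuring endogenous transcription factor activity. After 24 h exposure, reporter mRNA quantified by RT-PCR, FAM-labelled fragments and capillary electrophoresis; bidirectional fitting versus DMSO.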
Hepatocyte nuclear factor 6 (Homo sapiens), sequence (Q9UBC0 whole entry, looked up, the tested form may be a part): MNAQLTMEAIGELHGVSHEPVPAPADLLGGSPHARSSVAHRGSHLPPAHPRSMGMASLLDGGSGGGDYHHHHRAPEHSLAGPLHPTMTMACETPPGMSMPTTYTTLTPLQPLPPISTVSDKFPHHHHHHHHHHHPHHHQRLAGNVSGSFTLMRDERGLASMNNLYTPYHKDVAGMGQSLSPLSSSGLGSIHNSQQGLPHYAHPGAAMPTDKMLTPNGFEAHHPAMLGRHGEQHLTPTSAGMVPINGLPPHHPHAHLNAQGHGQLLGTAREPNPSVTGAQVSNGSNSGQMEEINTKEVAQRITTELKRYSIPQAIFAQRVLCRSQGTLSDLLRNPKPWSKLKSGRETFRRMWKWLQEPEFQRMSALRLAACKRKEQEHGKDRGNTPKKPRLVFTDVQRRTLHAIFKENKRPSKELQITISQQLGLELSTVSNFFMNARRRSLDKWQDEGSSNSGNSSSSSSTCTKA

Assay [7] has as its target Heat shock factor protein 1 (Homo sapiens) (UniProt Q00613). Briefly: ATG_HSE_CIS: Attagene CIS-FACTORIAL HepG2 Assay for human Heat Shock Transcription Factor 1 (HSE) (AID 2282953). The conditions noted are these: HepG2 HSE cis-reporter, Attagene RNA transcription; actives raise or lower the signal. Summed up: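 HepG2 cells transfected with cis-promoter reporter units sensing endogenous transcription factor activity; reporter mRNA quantified 24 h post-dose by RT-PCR and capillary electrophoresis of 6-FAM-labelled products. Bidirectional fitting against DMSO.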

The nature of assay [8]: ATG_MRE_CIS: Attagene CIS-FACTORIAL HepG2 Assay for human Metal Responsive Element (MRE) (AID 2282954). The conditions noted are these: HepG2 MRE cis-reporter transcription, Attagene multiplex; actives raise or lower the signal. Summed up: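 After a 24 h chemical exposure, transiently transfected HepG2 cells yield RNA whose reporter sequences are amplified, FAM-labelled and sized by capillary electrophoresis. Curves are fitted bidirectionally relative to DMSO.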

Assay [9] is described as follows: ATG_PBREM_CIS: Attagene CIS-FACTORIAL HepG2 Assay for human Phenobarbital-responsive Enhancer Module (PBREM) (AID 2282955). Particulars: HepG2 PBREM cis-reporter, Attagene multiplexed transcription; actives raise or lower the signal. Summed up: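 HepG2, transient MRTU transfection, 24 h dosing; RNA → oligo(dT) RT → PCR → 6-FAM extension → HpaI → CE. Bidirectional fit vs DMSO.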

Assay [10] has as its target Paired box protein Pax-6 (Homo sapiens) (UniProt P26367). Briefly: ATG_Pax6_CIS: Attagene CIS-FACTORIAL HepG2 Assay for human Paired Box 6 (PAX6) (AID 2282956). The conditions noted are these: HepG2 CIS-FACTORIAL PAX6 reporter transcription, RNA readout; actives raise or lower the signal. The method, boiled down: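 HepG2 cells transiently transfected with cis-promoter-driven multiplexed reporter units sensing endogenous transcription factor activity; 24 h chemical exposure. Reporter mRNA quantified by RT-PCR, 6-FAM labelling, HpaI digestion and capillary electrophoresis; bidirectional fit versus DMSO baseline.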

The nature of assay [11]: ATG_PXRE_CIS: Attagene CIS-FACTORIAL HepG2 Assay for human Pregnane X Receptor Element (PXRE) (AID 2282957). The conditions noted are these: HepG2 Attagene CIS-FACTORIAL PXRE reporter, mRNA; actives raise or lower the signal. The method, boiled down: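 HepG2 cells transiently transfected with cis-element-driven multiplexed reporter units; after 24 h chemical exposure, reporter mRNA measured by RT-PCR, 6-FAM labelling, HpaI digestion and capillary electrophoresis. Bidirectional fitting relative to DMSO.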

Assay [12] is described as follows: ATG_PPRE_CIS: Attagene CIS-FACTORIAL HepG2 Assay for human Peroxisome Proliferator-activated Response Element (PPRE) (AID 2282958). Particulars: HepG2 PPRE cis-element reporter, Attagene transcription factor profiling; actives raise or lower the signal. The method, boiled down:
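Transcript-level reporter induction in transfected HepG2 cells after 24 h chemical exposure, quantified by fluorescence from RT-PCR products separated by capillary electrophoresis.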

The nature of assay [13]: ATG_RORE_CIS: Attagene CIS-FACTORIAL HepG2 Assay for human RAR-related Orphan Receptor Element (RORE) (AID 2282959). Particulars: HepG2 Attagene cis-factorial RORE reporter, mRNA; actives raise or lower the signal. The method, boiled down:
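Multiplexed reporter assay measuring mRNA induction from a cis promoter element in transiently transfected HepG2 cells after 24 h treatment. Detection via RT-PCR and capillary electrophoresis fluorescence; DMSO serves as baseline.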

Assay [14] is described as follows: ATG_Sox_CIS: Attagene CIS-FACTORIAL HepG2 Assay for human SRY-box transcription factor (SOX) (AID 2282960). Particulars: HepG2 Attagene cis-factorial SOX reporter, mRNA; actives raise or lower the signal. The method, boiled down: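 Cells were transfected with reporter constructs under cis-regulatory promoters, then exposed to chemicals for 24 h. Reporter transcripts were quantified by fluorescence after RT-PCR and capillary electrophoresis; activity was fitted in both directions against DMSO.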

The target of assay [15] is Transcription factor Sp1 (Homo sapiens) (UniProt P08047). Nature of the assay: ATG_Sp1_CIS: Attagene CIS-FACTORIAL HepG2 Assay for human Specificity Protein 1 (Sp1) (AID 2282961). The conditions noted are these: HepG2 Sp1 cis-reporter transcription, actives raise or lower the signal. Summed up:
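Measures mRNA induction of an Sp1-linked reporter in HepG2 cells 24 h post-dosing. Multiplexed reporters read by RT-PCR and capillary electrophoresis; DMSO serves as negative control and baseline.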

Assay [16] is described as follows: ATG_SREBP_CIS: Attagene CIS-FACTORIAL HepG2 Assay for human Sterol Regulatory Element Binding (SREBP) (AID 2282962). Particulars: HepG2 Attagene cis-factorial SREBP reporter, mRNA; actives raise or lower the signal. Summed up:
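HepG2 cells transiently transfected with multiplexed cis-promoter reporter units sensing endogenous transcription factors; reporter mRNA measured 24 h after dosing by RT-PCR, 6-FAM labeling, HpaI digestion and capillary electrophoresis. Bidirectional fit versus DMSO.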

For assay [17], the target named is Signal transducer and activator of transcription 3 (Homo sapiens) (UniProt P40763). Briefly: ATG_STAT3_CIS: Attagene CIS-FACTORIAL HepG2 Assay for human Signal Transducer and Activator of Transcription 3 (STAT3) (AID 2282963). Particulars: HepG2, Attagene cis-factorial STAT3 reporter transcription; actives raise or lower the signal. Summed up: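 After a 24 h compound incubation, total RNA from MRTU-transfected HepG2 cells was converted to cDNA and reporter sequences PCR-amplified, labelled and profiled by capillary electrophoresis. Gain and loss of signal were referenced to DMSO.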
Signal transducer and activator of transcription 3 (Homo sapiens), sequence (P40763 whole entry, looked up): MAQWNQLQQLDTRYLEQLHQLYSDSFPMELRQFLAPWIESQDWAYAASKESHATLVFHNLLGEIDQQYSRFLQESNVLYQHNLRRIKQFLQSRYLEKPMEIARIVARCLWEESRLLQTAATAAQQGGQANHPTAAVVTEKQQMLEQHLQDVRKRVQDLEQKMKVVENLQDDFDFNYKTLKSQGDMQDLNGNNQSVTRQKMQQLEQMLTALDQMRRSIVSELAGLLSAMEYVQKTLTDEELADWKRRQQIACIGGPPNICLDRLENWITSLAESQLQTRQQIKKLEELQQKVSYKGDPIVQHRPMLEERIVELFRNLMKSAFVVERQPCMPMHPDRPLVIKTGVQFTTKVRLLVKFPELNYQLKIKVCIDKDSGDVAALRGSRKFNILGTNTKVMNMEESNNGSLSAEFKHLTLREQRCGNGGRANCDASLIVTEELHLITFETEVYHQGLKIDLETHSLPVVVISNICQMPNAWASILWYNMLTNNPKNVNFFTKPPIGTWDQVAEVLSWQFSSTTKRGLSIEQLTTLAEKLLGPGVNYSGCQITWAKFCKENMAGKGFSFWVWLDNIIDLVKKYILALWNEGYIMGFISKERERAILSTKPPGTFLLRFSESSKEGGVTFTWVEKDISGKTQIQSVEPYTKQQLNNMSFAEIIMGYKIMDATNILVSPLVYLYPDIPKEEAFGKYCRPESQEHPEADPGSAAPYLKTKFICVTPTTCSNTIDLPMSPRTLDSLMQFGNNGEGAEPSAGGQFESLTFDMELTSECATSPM

A short description of assay [18]: ATG_TA_CIS: Attagene CIS-FACTORIAL HepG2 Assay for human TA Basal Promoter (AID 2282964). Particulars: HepG2 Attagene CIS-factorial TA basal promoter reporter; actives raise or lower the signal. The method, boiled down: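 HepG2 cells transiently transfected with multiple reporter units under cis promoter elements, reporting endogenous transcription factor activity; this endpoint tracks the TA basal promoter as background control. Reporter mRNA after 24 h dosing measured by RT-PCR/capillary electrophoresis; bidirectional fits versus DMSO.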

A short description of assay [19]: ATG_GRE_CIS: Attagene CIS-FACTORIAL HepG2 Assay for human Glucocorticoid Response Elements (GRE) (AID 2282947). Particulars: HepG2 GRE cis-reporter, Attagene multiplex mRNA; actives raise or lower the signal. The method, boiled down:
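Assay uses human hepatoma HepG2 cells transfected with cis-promoter reporter units, exposed 24 h. mRNA from reporters detected by RT-PCR plus capillary electrophoresis; DMSO serves as negative control and baseline.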

Each structure is given as a SMILES string. The source made the active and inactive calls. How the source made its calls: active means hit-call score of the fitted dose curve at least 0.9, where 1 is the maximum; inactive means score below 0.9.

Paired box protein Pax-6 (Homo sapiens), sequence (P26367 whole entry, looked up): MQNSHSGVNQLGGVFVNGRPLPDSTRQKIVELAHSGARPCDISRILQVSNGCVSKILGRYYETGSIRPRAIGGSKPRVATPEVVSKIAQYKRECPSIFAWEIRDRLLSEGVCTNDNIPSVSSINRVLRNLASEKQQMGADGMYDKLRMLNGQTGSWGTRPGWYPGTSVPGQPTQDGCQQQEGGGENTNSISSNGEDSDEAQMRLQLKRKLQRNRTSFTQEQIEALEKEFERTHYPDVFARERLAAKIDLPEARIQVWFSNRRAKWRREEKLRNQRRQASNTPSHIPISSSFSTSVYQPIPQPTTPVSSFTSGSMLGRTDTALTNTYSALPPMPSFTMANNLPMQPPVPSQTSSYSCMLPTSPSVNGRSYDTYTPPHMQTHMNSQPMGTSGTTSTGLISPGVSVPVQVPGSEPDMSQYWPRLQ
Heat shock factor protein 1 (Homo sapiens), sequence (Q00613 whole entry, looked up): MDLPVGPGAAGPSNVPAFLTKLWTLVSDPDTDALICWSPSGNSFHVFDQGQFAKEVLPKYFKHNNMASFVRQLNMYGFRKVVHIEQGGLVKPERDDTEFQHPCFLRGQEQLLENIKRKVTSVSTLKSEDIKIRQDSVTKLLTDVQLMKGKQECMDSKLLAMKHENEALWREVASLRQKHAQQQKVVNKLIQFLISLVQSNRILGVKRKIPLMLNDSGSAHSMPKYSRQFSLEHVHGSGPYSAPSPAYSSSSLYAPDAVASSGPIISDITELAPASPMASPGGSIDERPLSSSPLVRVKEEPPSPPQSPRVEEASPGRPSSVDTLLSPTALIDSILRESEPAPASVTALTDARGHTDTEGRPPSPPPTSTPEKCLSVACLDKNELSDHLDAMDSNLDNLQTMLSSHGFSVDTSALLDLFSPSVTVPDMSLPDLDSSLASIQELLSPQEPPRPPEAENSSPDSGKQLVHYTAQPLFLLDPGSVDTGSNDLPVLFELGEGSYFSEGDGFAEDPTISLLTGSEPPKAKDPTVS
Transcription factor Sp1 (Homo sapiens), sequence (P08047 whole entry, looked up): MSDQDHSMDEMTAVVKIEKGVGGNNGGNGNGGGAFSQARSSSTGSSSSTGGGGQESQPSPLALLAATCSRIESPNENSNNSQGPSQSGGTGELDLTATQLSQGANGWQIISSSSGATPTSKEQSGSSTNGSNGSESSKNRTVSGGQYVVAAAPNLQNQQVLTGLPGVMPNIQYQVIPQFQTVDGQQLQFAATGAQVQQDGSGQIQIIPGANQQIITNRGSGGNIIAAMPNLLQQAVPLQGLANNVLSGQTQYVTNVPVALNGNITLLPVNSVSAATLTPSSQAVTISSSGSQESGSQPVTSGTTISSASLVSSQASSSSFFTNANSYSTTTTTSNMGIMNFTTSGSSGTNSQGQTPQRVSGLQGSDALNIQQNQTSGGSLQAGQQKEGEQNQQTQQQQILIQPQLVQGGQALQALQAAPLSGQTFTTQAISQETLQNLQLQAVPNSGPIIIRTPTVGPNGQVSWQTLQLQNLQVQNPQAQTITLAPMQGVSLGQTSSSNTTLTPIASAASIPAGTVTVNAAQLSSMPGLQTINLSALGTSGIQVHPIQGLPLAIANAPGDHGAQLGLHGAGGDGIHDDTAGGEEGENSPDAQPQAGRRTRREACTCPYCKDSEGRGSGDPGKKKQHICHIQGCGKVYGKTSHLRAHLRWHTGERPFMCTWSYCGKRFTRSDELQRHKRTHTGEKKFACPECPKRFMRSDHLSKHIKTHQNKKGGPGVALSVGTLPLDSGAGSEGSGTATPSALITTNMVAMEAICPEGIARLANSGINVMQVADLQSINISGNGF

On to `FC(F)(F)C(F)(F)C(F)(F)C(F)(F)C(F)(F)C(F)(F)CCI`, for which the compound was called inactive in assay [1], in assay [2], in assay [3], in assay [4], in assay [5] and in assay [6]. Further, the compound was classed as inactive in assay [7], in [8], in assay [9], in [10], in [11] and in assay [12]. Besides, the compound was called inactive in assay [13], in assay [14], in [15], in [16], in assay [17] and in assay [18].

By AC50 is commonly meant the midpoint of the concentration-response curve, whichever way the signal moves. Regarding `NC(=O)Cn1c(=O)cc(CCN2CCN(c3nccc4sccc34)CC2)c2ccc(F)cc21`, the call in assay [1], in assay [2], in assay [19], in [3], in assay [4] and in [6] was inactive. The result in assay [7], in [8], in assay [10], in assay [12], in assay [15] and in assay [17] was inactive. Further, the result in assay [18] was inactive. Further, the AC50 in [5] was 61.4 µM (active); in assay [11] it was 5.72 µM (active); in assay [16], 18.4 µM (active).

Take `CN1CCN(Cc2cc(-c3ccc4[nH]c(=O)oc4c3)co2)[C@@H](c2ccc(F)cc2)C1`: the call in assay [1], in assay [2], in assay [19], in [4], in assay [6] and in assay [9] was inactive. Moreover, the compound was classed as inactive in assay [14], in assay [15] and in [17]. Also, the half-maximal activity concentration (AC50) in assay [3] is 18 µM (active); in [5], 6.55 µM (active); in assay [8], 48.6 µM (active); in assay [10] it was 47.4 µM (active); in [11], 8.51 µM (active); in [16], 33 µM (active). Also, the AC50 in assay [18] was 33 µM (active).

`Nc1ccc(S(=O)(=O)c2ccc(N)cc2)cc1`: the call in assay [1], in assay [2], in [3], in [4], in [6] and in [7] was inactive. Also, the compound was classed as inactive in [8], in [10], in assay [11], in assay [12], in assay [15] and in assay [16]. The result in assay [17] and in assay [18] was inactive.
